Screening data: PubChem, National Center for Advancing Translational Sciences (NCATS)
Rows were chosen to be rich in hits. Some 0.58% of all compounds tested hit in one or more screens of this group.
IL-2 act = IL-2 activation | IL-2 activation reporter assay, cell-based qHTS; stimulated with anti-CD3/CD4/CD28 beads; in transgenic mouse T cells | activation, % (series mostly up to about 46 µM) | 360,000 compounds, 0.065% hits | AID 652025; in the data active = activation above about 50%; inconclusive = mostly about 30% to 49%; also: 0% is about no effect
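Using fluorescent plate cytometry, EGFP and DsRed are detected in transgenic mouse T cells stimulated 18 h at 37 degrees C with antibody-coated beads after 60 min compound pretreatment.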
Epigenetic derep = derepresses silenced GFP reporter in murine cells; Potency, µM (series often up to 53.9 µM), for inactives: top-dose GFP activation, hits mostly activators; 280,000 compounds, 0.2% hits; AID 1865; murine LDR cells, GFP reporter derepression, 30 h; also: potency is read from the fitted curve at half-maximal effect; % of control where 0% means no effect; nearly all actives have a fitted effect of over 60% in size
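In this reporter-derepression format, murine cells bearing a silenced integrated CMV-GFP locus incubate with test compound (30 h, 37 C), then are washed and imaged; fluorescent objects of 20–120 um count as induced cells.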
PKM2 activator = PKM2 (human) enzyme activation. P14618. purified PKM2, Kinase-Glo ATP luminescence, activation; response scale: 0% is enzyme alone, no compound. Potency, µM (highest dose often 57.5 µM), for inactives: at the top dose activation, hits mostly activators. 260,000 compounds, 0.34% hits; also: potency is read from the fitted curve at half-maximal effect; % is scaled to controls: 0 for no effect and ±100 for the full control effect; nearly all actives have a fitted effect of over 55% in size
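ATP formation by purified human PK-M2, quantified via coupled luciferase luminescence after 1 h at room temperature with 0.1 mM ADP and 0.5 mM PEP final.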
PINK1 expr mod = PINK1 expression modulation; PINK1 immunofluorescence, high-content cytometry, 24 h; Potency, µM (top dose mostly 76.6 µM), without a hit: at the highest dose activation (PINK1 increase), most hits filed as activators; 410,000 compounds, 0.2% hits; AID 624263; active = well fitted activation curve with a large enough effect; inconclusive = small, poorly fitted or top-dose-only effect; cell line not stated here; also: potency is read from the fitted curve at half-maximal effect; % of control where 0% means no effect; nearly all actives have a fitted effect of over 65% in size
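Decision-based qHTS: stable cells, 24 h exposure to five compound concentrations, CCCP as control. Fixed cells stained for PINK1 plus nuclear, mitochondrial and cell markers, cytometer read.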
B2AR arrestin = beta2AR (human) beta-arrestin recruitment activity | P07550 | beta-arrestin recruitment to beta2AR, cell-based reporter | Potency, µM (top dose mostly 46.1 µM), without a hit: at the highest dose activation, hits mostly activators | 330,000 compounds, 0.02% hits;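 also: potency is read from the fitted curve at half-maximal effect; 0% = DMSO controls and full agonism = EC100 isoproterenol or metaproterenol; nearly all actives have a fitted effect of over 65% in size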
Target sequence (P07550 whole entry, looked up): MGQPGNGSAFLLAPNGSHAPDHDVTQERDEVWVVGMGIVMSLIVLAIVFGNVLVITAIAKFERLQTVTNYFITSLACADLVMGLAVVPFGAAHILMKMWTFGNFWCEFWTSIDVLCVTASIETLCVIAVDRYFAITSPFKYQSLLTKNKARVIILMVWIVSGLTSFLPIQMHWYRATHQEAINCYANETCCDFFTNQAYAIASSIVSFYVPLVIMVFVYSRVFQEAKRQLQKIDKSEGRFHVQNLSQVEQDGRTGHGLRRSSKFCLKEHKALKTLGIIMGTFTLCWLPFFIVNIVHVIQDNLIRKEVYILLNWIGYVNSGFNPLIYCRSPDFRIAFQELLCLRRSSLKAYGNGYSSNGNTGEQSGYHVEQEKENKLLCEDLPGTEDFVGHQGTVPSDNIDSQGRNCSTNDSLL
* = called active by the depositor; ? = inconclusive; . = no result given; [ ] = remark or other dose. Unless noted, calls follow the shape of the dose curve; as a rule, active = well fitted curve in the direction sought with a large enough effect; inconclusive = small, poorly fitted or top-dose-only effect, or another doubt; inactive = no such curve, though single readings can be large; an effect the other way counts as inactive or inconclusive.

SMILES	IL-2 act	Epigenetic derep	PKM2 activator	PINK1 expr mod	B2AR arrestin
COC(=O)c1ccc(CN2CCOc3ccc(CN4CCC(O)(c5cccnc5)CC4)cc3C2)cc1	.	.	.	0%	.
C=CCN1C(=O)[C@@H]2Cc3c([nH]c4ccccc34)C(c3cc(OC)c(OC)c(OC)c3)N2C1=S (some centres undefined)	105*	.	.	6%	4%
CCC1CN(CCNC(=O)c2ccccc2-n2cccn2)Cc2cc(OC)ccc2O1 (centres undefined)	.	.	.	0%	.
C=CCn1c(N)c(C(=O)NCc2ccco2)sc1=S	-2	1%	8.9µM*	-2%[38.3 µM]	0%
S=C(NNc1ccnc2cc(Cl)ccc12)Nc1ccc(Cl)cc1Cl	2	0%	-3%	8.9µM*	0%
COc1ccc(COc2ccsc2C(=O)Nc2ccc(Cl)c(Cl)c2)cc1	-1	-1%	-9%	10µM*	0%
CCOc1ccc(CCNC(=O)C2CCC(=O)N2C2CCCCC2)cc1OCC (centres undefined)	-3	-2%	0%	4µM*	-1%
O=[N+]([O-])c1cc2c(c([N+](=O)[O-])c1)Nc1ccccc1O2	0	.	.	14µM*	.
CSCC[C@H](C=O)NC(=O)[C@H](CC(C)C)NC(=O)[C@H](CC(C)C)NC(C)=O	.	3%	.	.	.
Cn1c(=O)c2c(nc(SCC(=O)Nc3ccccc3)n2C)n(C)c1=O	-2	-1%	17%	3%	0%
NC1=NC(=O)/C(=C/c2c(OS(=O)(=O)c3ccc(Cl)cc3)ccc3ccccc23)S1	1	-2%	2%	13µM*	-1%
N#C/C(=C\c1ccc([N+](=O)[O-])o1)c1nc2ccccc2[nH]1	0	2.8µM*	11%	2%	6%
O=c1c2cc3ccccc3n2cnn1Cc1ccccc1F	0	-1%	7%	5%	0%
COc1ccc(-c2cccc3c2OC(CNC(=O)c2ccccc2-n2cccn2)C3)nn1 (centres undefined)	.	.	.	-1%	.
O=C1CC(CC(=O)N2CC3CCCC2C3)(c2cccc(F)c2)C(=O)N1Cc1cccnc1 (centres undefined)	.	.	.	0%	.
Clc1cccc(Cl)c1CSc1cc2c(nn1)-c1ccccc1CC2	51*	2%	2%	3%	-1%
CC1CCN(S(=O)(=O)c2ccc3nc(Nc4cccc(F)c4)ccc3c2)CC1	.	4%	.	16µM*	.
NC(=O)CC(NC(=O)Cc1ccc(Cl)cc1)c1ccc(NCC2CC2)c([N+](=O)[O-])c1 (centres undefined)	0	6%	21%	5%	-1%
COc1cc(=O)n2c(c1C(=O)NCc1ccco1)CCN(C(=O)c1c(F)ccc(F)c1F)CC2	.	.	.	1%	.
CCN1C(=O)/C(=C2/Sc3ccccc3N2CC)SC1=S	8	.	3%	8%	1%
Cn1cccc1/C=C1\CCC/C(=C\c2cccn2C)C1=O	5	13µM*	9%	12%	1%
O=C(NCCN1CCOCC1)c1cnn(-c2nccc(-c3ccccc3C(F)(F)F)n2)c1C1CC1	.	.	.	0%	.
Cc1ccc(S(=O)(=O)N2CCN(C(=O)CCn3nc(C)c(C)c3C)CC2)cc1C	-3	.	7.9µM*	0%	0%
O=C1/C(=C/c2cccs2)CCC/C1=C\c1cccs1	-1	.	-11%	4%	-1%
CN(C)C=Nc1c(Br)cc(Br)c2nonc12	27	?	3%	11µM*	0%
SMILES	IL-2 act	Epigenetic derep	PKM2 activator	PINK1 expr mod	B2AR arrestin
C(=C\c1c[nH]c2ccccc12)/c1ccnc2ccccc12	.	.	.	1%	.
O=C(Nc1ccc(OCC(F)(F)C(F)F)c(C(F)(F)F)c1)c1ccccc1O	-1	-1%	3%	16µM*	0%
COc1ccc2nc(SCC(=O)Nc3ccc4sc(C)nc4c3)c(C#N)cc2c1	-1	3.5µM*	1%	16%	0%
CCOC(=O)N1CCN(C(=O)c2ccc3c(=O)n(Cc4ccc(Cl)cc4)c(=S)[nH]c3c2)CC1	0	1%	0%	3%	0%
O=C(CSc1nc2ccccc2c(=O)n1-c1ccc(F)cc1)Nc1cc(S(=O)(=O)N2CCOCC2)ccc1Cl	1	0%	2%	7%	16µM*
Cc1cc(C)n(-c2cccc(C(=O)NCC3Cc4cccc(-c5ccccn5)c4O3)c2)n1 (centres undefined)	.	.	.	0%	.
Cc1cc(C)n(-c2nc(NC(C)C)nc(NC(C)C)n2)n1	-3	-1%	0%	-8%[38.3 µM]	13µM*
Cc1cccc(CNc2ncnc3ccc(-c4ccc5c(c4)OCCO5)cc23)c1	0	.	.	22µM*	0%
CC(=O)c1cc(NC(=O)c2cccc(C(F)(F)F)c2)c(=O)oc1C	-1	?	?	1%	1%
O=C(CSc1ccccc1)N1CCN(S(=O)(=O)c2cccs2)CC1	0	.	1.1µM*	-1%	-1%
COCC(=O)Nc1cc(C(=O)N2CCN(C)C(c3ccccc3)C2)c2c(c1)nc(-c1ccncc1)n2C (centres undefined)	.	.	.	-1%	.
Cc1ccccc1Nc1sc(C(=O)c2ccccc2)c(N)c1C(=O)NCc1ccc(Cl)cc1	.	-1%	.	16µM*	.
COc1ccc(CNC(=O)c2cnn(-c3ncc4c(n3)-c3ccccc3CC4)c2C)cc1OC	.	.	.	1%	.
N#Cc1ccc(Oc2cccc3cccnc23)c([N+](=O)[O-])c1	1	.	.	0%	-1%
CC(=O)Nc1cc(C(=O)N2CCN(C(=O)c3ccco3)CC2)cc2ncn(CCc3ccccn3)c12	.	.	.	1%	.
COc1cccc(CNC(=O)Nc2cccs2)c1	0	-2%	27%	-2%	0%
COCc1c(C(=O)N2CCN(C)CC2)cnn1-c1ncc2c(n1)-c1ccccc1CCC2	.	.	.	0%	.
Oc1ccc(/C=C/c2ccnc3ccccc23)cc1	-4	8%	-8%	-2%	6%
O=S(=O)(c1ccc2c(c1)OCCO2)C1CCC(S(=O)(=O)c2c(F)cccc2F)CC1 (centres undefined)	-1	.	.	0%	0%
Cc1ccc2cc(CNC(C)c3cccc4ccccc34)c(N3CCC(O)CC3)nc2c1 (centres undefined)	.	.	.	0%	.
O=C(NCCc1cccnc1)c1cnn(-c2ncc3c(n2)-c2ccccc2CC3)c1C1CC1	.	.	.	2%	.
COc1cc(C(=O)NCc2cccc3ccccc23)cc(Cl)c1OC	-1	4%	18µM*	-1%	0%
Cc1cccc(NCc2ccc(O)c3ncccc23)c1C	-1	10%	-2%	16µM*	0%
